From PubChem BioAssay (NCATS)
Records with an inconclusive call do not appear. Unmarked numbers belong to inactive results. The source made the active and inactive calls. Calls follow the shape of the dose curve; as a rule, active = well fitted inhibition curve with a large enough effect; inconclusive = small, poorly fitted or top-dose-only effect; inactive = no such curve, though single readings can be large or run the other way.

The compounds below were run on Zika virus NS2B-NS3 protease (unlinked complex) (assay: Primary screen GU Rhodamine qHTS for Zika virus inhibitors: Unlinked NS2B-NS3 protease assay (AID 1347159; also: nearly all actives have a fitted effect of over 60% in size)). Conditions: Recombinant ZIKV NS2B-NS3 protease, Rhodamine110 substrate fluorescence; series mostly up to 107 µM; activity change, negative = inhibition: at the top concentration.
In short: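 Percent inhibition derives from the 15-min fluorescence change (ex 480, em 540 nm), normalized to no-enzyme and no-inhibitor wells. Reactions contained 25 nM NS2B-NS3 complex and 1.5 microM substrate in 10 mM Tris-HCl pH 8.0.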
% is scaled to controls: 0 for no effect and ±100 for the full control effect; potency is read from the fitted curve at half-maximal effect.

| SMILES | activity change, negative = inhibition | Potency |
| --- | --- | --- |
| CCS(=O)(=O)c1cccc(-c2cc(C(=O)NC3CCN(C)CC3)c(C)c3[nH]c4ncc(C)cc4c23)c1 | 51.3% |  |
| CCc1c2c(nc3ccc(O)cc13)-c1cc3c(c(=O)n1C2)COC(=O)[C@]3(O)CC | 0.22% |  |
| NCC(=O)Nc1ccc(-n2nc(C(F)(F)F)cc2-c2ccc3c(ccc4ccccc43)c2)cc1 | 241% |  |
| N#Cc1c(O)c2c(-c3ccc(-c4ccccc4O)cc3)csc2[nH]c1=O |  | 2 µM (active) |
| CCOC(=O)C1=C(C)NC2=C(C(=O)CC(C)(C)C2)C1c1ccc(-c2ccccc2)cc1 (stereo not given) | -1.17% |  |
| Cc1cc(CN2CCN(c3c(Br)cnc4nc(-c5ccc(N6CCN(C)CC6)cc5)[nH]c34)CC2)no1 | 4.77% |  |
| CN1CCC(CNc2ccc3ncc(-c4cccc(OC(F)(F)F)c4)n3n2)CC1 | 191% |  |
| O=c1c2ccccc2nc2n1CCc1c-2[nH]c2ccccc12 | 0% |  |
| CS(=O)(=O)N1CCN(Cc2cc3nc(-c4cccc5[nH]ncc45)nc(N4CCOCC4)c3s2)CC1 | 28.2% |  |
| O=C(O)C1(Cc2cccc(Nc3nccs3)n2)CCC(Oc2cccc(Cl)c2F)CC1 (stereo not given) |  | 6.31 µM (active) |
